Experimental data as given in PubChem BioAssay (Tox21).
Records with an inconclusive call do not appear. Entries that show only a call come without a potency. Active and inactive are the calls of the source. Calls come from the whole dose curve; as a rule, active = well fitted cell-killing curve with a large enough effect in the repeat runs; inconclusive = weak or mixed curves, or effect the other way; inactive = no such curve, though single readings can be large or run the other way.

Assay: qHTS assay to identify small molecule agonists of the farnesoid-X-receptor (FXR) signaling pathway - cell viability counter screen (AID 743218); note: nearly all actives have a fitted effect of over 45% in size
Conditions: FXR-bla HEK293T viability, CellTiter-Glo luminescence, 16 h; series mostly up to 62.6 µM
Summary of the method: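 FXR-UAS-bla HEK 293T cells, plated 5 h at 37 C, were exposed to compounds for 16 h at 37 C. CellTiter-Glo was then added to the same wells as the bla readout; luminescence read after 30 min at room temperature.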

**Q.** For `C=C(C)C(=O)O[C@H]1C[C@@H]2CC[C@@]1(C)C2(C)C`, which Potency is on record?
**A.** inactive

**Q.** For `O=S1(=O)CC=CC1`, which Potency is on record?
**A.** inactive

**Q.** Which Potency does the source give for `Oc1cccc2ccccc12` here?
**A.** inactive

**Q.** Which Potency does the source give for `CC(=O)c1ccccc1` here?
**A.** inactive

**Q.** With `C=C(C)C(=O)OCCOCCOCCOC(=O)C(=C)C` as the compound, how does the Potency read?
**A.** inactive

**Q.** For `O=C(O)CCCCCCCCCCC(=O)O`, which Potency is on record?
**A.** inactive

**Q.** With `O=c1[nH]c(=O)n([C@H]2CCCO2)cc1F` as the compound, how does the Potency read?
**A.** inactive

**Q.** Which Potency does the source give for `CC(C)c1ccc(S(=O)(=O)O)cc1` here?
**A.** inactive

**Q.** With `O=[N+]([O-])c1ccc(/C=C/c2ccc([N+](=O)[O-])cc2S(=O)(=O)O)c(S(=O)(=O)O)c1` as the compound, how does the Potency read?
**A.** inactive

**Q.** With `O=C=NCCCCCCN=C=O` as the compound, how does the Potency read?
**A.** inactive

**Q.** Which Potency does the source give for `OCc1cccnc1` here?
**A.** inactive

**Q.** Which Potency does the source give for `COc1ccc2cc([C@H](C)C(=O)O)ccc2c1` here?
**A.** inactive

**Q.** For `C[Si](O[Si](C)(C)C)O[Si](C)(C)C`, which Potency is on record?
**A.** inactive

**Q.** Which Potency does the source give for `C/C=C1/CC2C=CC1C2` (stereo not given) here?
**A.** inactive

**Q.** With `CC1CCC2CC1C2(C)C` (stereo not given) as the compound, how does the Potency read?
**A.** inactive

**Q.** For `O=C(CC(C(=O)OC1CCCCC1)S(=O)(=O)O)OC1CCCCC1` (stereo not given), which Potency is on record?
**A.** inactive

**Q.** For `C[C@H]1C[C@H]2[C@@H]3CCC4=CC(=O)C=C[C@]4(C)[C@@]3(F)[C@@H](O)C[C@]2(C)[C@@]1(O)C(=O)CO`, which Potency is on record?
**A.** inactive

**Q.** Which Potency does the source give for `c1ccc2c(c1)ccc1ccccc12` here?
**A.** inactive

**Q.** For `CCN(CC)CCCC(C)Nc1ccnc2cc(Cl)ccc12` (stereo not given), which Potency is on record?
**A.** inactive

**Q.** Which Potency does the source give for `CCCCCC/C(C=O)=C\c1ccccc1` here?
**A.** inactive

**Q.** With `C=C(C)C(=O)Nc1ccc(Cl)c(Cl)c1` as the compound, how does the Potency read?
**A.** inactive

**Q.** With `CCCCC(CC)COC(=O)C(C#N)=C(c1ccccc1)c1ccccc1` (stereo not given) as the compound, how does the Potency read?
**A.** inactive

**Q.** With `CCCCCCCCCCCCOCCO` as the compound, how does the Potency read?
**A.** inactive

**Q.** For `OCCOCCOCCO`, which Potency is on record?
**A.** inactive

**Q.** Which Potency does the source give for `CN(C)CCCN` here?
**A.** inactive
